According to the supplement of paper PMC9694430:

What was measured:
Assay in all cases: thermal shift delta Tm vs DMSO control; higher = stronger stabilization (binding)
Settings in all cases: 12.5 µM; protein concentration 2 µM
[1] = tested on: LOC_OS01G57100-cb003
Procedure, shortened: (§1)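 The melting temperature shift given here is a triplicate mean, measured against protein that received only DMSO. Melting temperatures came from Boltzmann fits of differential scanning fluorimetry data on E. coli-expressed, purified rice kinase domain constructs. Each 19.5 μl well contained 2 μM kinase, 100 mM potassium phosphate pH 7.5, 150 mM NaCl, 10% glycerol, 5 × SYPRO Orange and compound in DMSO. Plates were scanned from 25°C to 95°C at 0.05°C/s.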

[2] = tested on: LOC_OS01G60330-cb001
Procedure, shortened: as §1

[3] = tested on: LOC_OS01G60700-cb002
Procedure, shortened: as §1

[4] = tested on: LOC_OS01G63280-cb003
Procedure, shortened: as §1

[5] = tested on: LOC_OS01G67340-cb003
Procedure, shortened: as §1

[6] = tested on: LOC_OS01G70970-cb002
Procedure, shortened: as §1

[7] = tested on: LOC_OS02G07810-cb001
Procedure, shortened: as §1

[8] = tested on: LOC_OS02G08530-cb003
Procedure, shortened: as §1

[9] = tested on: LOC_OS02G14120-cb001
Procedure, shortened: as §1

[10] = tested on: LOC_OS02G17970-cb001
Procedure, shortened: as §1

[11] = tested on: LOC_OS02G45750-cb003
Procedure, shortened: as §1

[12] = tested on: LOC_OS02G54510-cb004
Procedure, shortened: as §1

[13] = tested on: LOC_OS03G04050-cb001
Procedure, shortened: as §1

[14] = tested on: LOC_OS03G12390-cb001
Procedure, shortened: as §1

[15] = tested on: LOC_OS03G27990-cb004
Procedure, shortened: as §1

[16] = tested on: LOC_OS03G50450-cb001
Procedure, shortened: as §1

[17] = tested on: LOC_OS03G50810-cb003
Procedure, shortened: as §1

[18] = tested on: LOC_OS04G35114-cb001
Procedure, shortened: as §1

[19] = tested on: T1, LOC_OS04G38480-cb003
T1 sequence (whole entry): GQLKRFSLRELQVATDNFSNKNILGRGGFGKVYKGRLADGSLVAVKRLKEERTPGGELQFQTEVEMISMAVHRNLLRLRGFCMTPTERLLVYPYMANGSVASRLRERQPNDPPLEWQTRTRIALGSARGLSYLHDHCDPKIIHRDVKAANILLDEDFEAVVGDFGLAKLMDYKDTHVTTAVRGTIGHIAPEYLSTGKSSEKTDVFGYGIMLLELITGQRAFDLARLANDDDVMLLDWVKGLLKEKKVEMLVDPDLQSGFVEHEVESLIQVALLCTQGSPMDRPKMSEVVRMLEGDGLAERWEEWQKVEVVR
Procedure, shortened: as §1

[20] = tested on: T2, LOC_OS04G41100-cb001
T2 sequence (whole entry): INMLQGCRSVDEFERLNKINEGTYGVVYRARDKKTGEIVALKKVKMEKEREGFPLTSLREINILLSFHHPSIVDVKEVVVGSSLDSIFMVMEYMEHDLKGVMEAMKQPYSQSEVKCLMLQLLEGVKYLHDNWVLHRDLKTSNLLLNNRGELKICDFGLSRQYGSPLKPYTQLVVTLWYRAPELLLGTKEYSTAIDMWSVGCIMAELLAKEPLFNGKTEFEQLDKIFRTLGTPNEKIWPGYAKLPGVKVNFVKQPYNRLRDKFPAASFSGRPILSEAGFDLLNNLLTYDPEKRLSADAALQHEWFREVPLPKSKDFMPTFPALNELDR
Procedure, shortened: as §1

| Structure (SMILES) | thermal shift delta Tm [1] [°C] | thermal shift delta Tm [2] [°C] | thermal shift delta Tm [3] [°C] | thermal shift delta Tm [4] [°C] | thermal shift delta Tm [5] [°C] | thermal shift delta Tm [6] [°C] | thermal shift delta Tm [7] [°C] | thermal shift delta Tm [8] [°C] | thermal shift delta Tm [9] [°C] | thermal shift delta Tm [10] [°C] | thermal shift delta Tm [11] [°C] | thermal shift delta Tm [12] [°C] | thermal shift delta Tm [13] [°C] | thermal shift delta Tm [14] [°C] | thermal shift delta Tm [15] [°C] | thermal shift delta Tm [16] [°C] | thermal shift delta Tm [17] [°C] | thermal shift delta Tm [18] [°C] | thermal shift delta Tm [19] [°C] | thermal shift delta Tm [20] [°C] |
| --- | --- | --- | --- | --- | --- | --- | --- | --- | --- | --- | --- | --- | --- | --- | --- | --- | --- | --- | --- | --- |
| CCS(=O)(=O)Nc1ccc2c(c1)/C(=C(/Nc1ccc(CN3CCCCC3)cc1)c1ccccc1)C(=O)N2 [Hesperadin] | 1.29 | 4.08 | 0.7 | 1.11 | 6.7 | 9.09 | 1.1 | 5.73 | 13 | 0.3 | 14.4 | 0.53 | 0.02 | 8.56 | 2.77 | 2.45 | 11.8 | 13.2 | 4.11 | 0.76 |
| CCCCCCCCCC(=O)CC(O)S(=O)(=O)O (stereo not given) [Sodium Houttuyfonate] | 1.15 | 0.04 | 0.03 | 0.07 | 0.28 | 0.09 | 0.29 | 0.25 | -0.08 | 1.73 | 0.77 | 0.52 | 0.5 | 0.34 | 0.41 | 0.36 | 0.37 | 0.65 | 1.54 | 0.45 |
| O=C(O)c1ccc(-c2c[nH]c3ncc(-c4ccccc4)cc23)cc1C1CCCC1 | 1.09 | -0.77 | -3.79 | 2.57 | 4.86 | 6.62 | 0.4 | 4.81 | 10.7 | -1.49 | 1.28 | 0.31 | 0.69 | 0.39 | 0.6 | 1.12 | 0.8 | 2.01 | 4.2 | 0.44 |
| O=C1NCCc2[nH]c(-c3ccncc3)cc21 | 1.88 | 1.38 | 0.92 | 0.5 | 1.42 | 0.32 | 0.78 | 2.64 | 1.75 | 0.79 | 0.39 | 0.14 | 0.37 | 3.14 | 0.51 | 0.87 | 0.45 | 0.84 | 0.45 | 1.14 |
| CN1CCN(c2ccc3nc(-c4c(N)c5c(F)cccc5[nH]c4=O)[nH]c3c2)CC1 [Dovitinib (TKI258) Lactate] | 1.26 | 14.2 | 1.84 | 1.58 | 7.49 | 8.33 | 0.88 | 4.27 | 6.8 | 2 | 16.7 | 2.48 | 1.03 | 5.56 | 8.6 | 5.37 | 7.48 | 10 | 3.95 | 1.24 |
| Cc1[nH]c(/C=C2\C(=O)Nc3ccccc32)c(C)c1CCC(=O)O [Orantinib (TSU-68, SU6668)] | 2.5 | 12.6 | 0.82 | 0.57 | 1.81 | 4.33 | 1.32 | 4.91 | 7.18 | 0.78 | 0 | 2.74 | 0.04 | 9.53 | 0.65 | 5.03 | 0 | 8.78 | 4.57 | 0.53 |
